# Data published in PubChem BioAssay AID1053143 (Broad Institute, 2014).
# In all, about 3,400 compounds went through this assay and about 120 (3.5%) were called active. A selection follows. Potency and affinity values are given separately. Values without a mark were called inactive. No rule for the calls is given here.
# Experiment: HepG2 cell cytotoxicity, dose response, cytotoxicity control, ATP luminescence, cherry-pick, activator set 2 (AID 1053143)
# Conditions: HepG2 viability, CellTiter-Glo ATP luminescence, 72 h; series mostly up to 26 µM; activity change, negative = cytotoxicity: at the top concentration
row,SMILES,"activity change, negative = cytotoxicity"
1,COC(=O)CSC(C(=O)Nc1ccc(C)c(C)c1)c1ccccc1 (configuration not stated),-18%
2,CCCc1nc2c3ccccc3ccn2c1Cc1ccccc1,-13.7%
3,COc1ccc2[nH]c3c(=O)n(CCc4ccccc4)cnc3c2c1,-10.2%
4,Nc1ccc(C(=O)OCCc2ccccc2)cc1,-19%
5,O=C(Nc1ccc(Cl)cn1)c1ccccc1F,-11.4%
6,O=C(Nc1ccc(Cl)cn1)c1ccc2nccnc2c1,-14.3%
7,OCC1OC(n2ccc3c(SCc4ccccc4)ncnc32)C(O)C1O (configuration not stated),-7.9% [at 6 µM]
8,Cc1cc(N2CCOCC2)nc2cc(O)ccc12,1.65%
9,O=C1c2ccccc2NC(c2ccc(-c3cccs3)o2)N1O (configuration not stated),-8.51%
10,c1cnc(SCCCOc2ccc3ccccc3c2)nc1,-7.21%
11,Cc1ccc(NC(=O)CCC(=O)c2cccs2)cc1,0.275%
12,C=CCNc1nc(-c2ccc3c(c2)OCCO3)cs1,-18.3%
13,O=c1oc(CCCO)cc2ccc(/C=C/c3cccc([N+](=O)[O-])c3)cc12,9.18%
14,CN1CCCN(C(=O)c2cc(-c3cccc4ccccc34)nc3ccccc23)CC1,-16.5%
15,COc1ccc(NC(=O)c2cc(-c3ccco3)on2)cc1,2.5%
16,O=C(Nc1cccnc1Cl)c1cc(-c2ccco2)on1,5.57%
17,O=C(Nc1ccc(F)c(Cl)c1)c1cc(-c2ccco2)on1,15.2%
18,CC(C)c1cc(C(=O)NCCc2ccccc2)no1,-19.3%
19,COc1ccc2cc(-c3ccccc3)c(=O)oc2c1,-12.2%
20,Cc1ccc(C)c(OCc2cc(C(=O)N3CC[C@H](O)C3)no2)c1,-11.7%
21,COC(=O)C1=C(N)Oc2c(oc(CO)cc2=O)C1c1ccc(F)cc1 (configuration not stated),-12.3%

row,SMILES,"activity change, negative = cytotoxicity"
1,Fc1ccc(SCCc2ccccn2)cc1,-10.7%
2,CCOC(=O)C1CCN(C(=O)C(CC)c2ccccc2)CC1 (configuration not stated),0.165%
3,CCOC(=O)C1CCN(C(=O)/C=C/c2ccccc2)CC1,-14.5%
4,O=C(Nc1cccc(-c2ccc(N3CCOCC3)nn2)c1)c1cccc(Cl)c1,-6.34%
5,Cc1ccc(C(=O)Nc2cccc(-c3ccc(N4CCOCC4)nn3)c2)cc1,-19.4% [at 12 µM]
6,Fc1ccc(/C=C/c2nnc(-c3cccs3)o2)cc1,-11.6%
7,O=C(C=NNc1ccccc1)c1ccccc1,-23.1%
8,CCC(C)C(=O)Nc1nnc(-c2cccs2)s1 (configuration not stated),22.8%
9,O=C(Nc1cccnc1)c1ccc(Oc2ccccc2)cc1,-11.8%
10,O=C(Nc1ncccc1Cl)c1cc2ccccc2o1,-1.87%
11,NC(=O)c1ccccc1NC(=O)c1ccc2c(c1)OCO2,-17%
12,O=C(Nc1cccnc1Cl)c1cc2ccccc2o1,-5.8%
13,O=C(Nc1ccc(Cl)cc1Cl)c1ccc2c(c1)OCCO2,0.31%
14,O=C(Nc1cccc([N+](=O)[O-])c1)c1ccc2c(c1)OCCO2,32.1% [at 12 µM]
15,O=C(Nc1ccccc1F)c1ccc2c(c1)OCO2,-28%
16,O=C(Nc1ncccc1O)c1ccc2ccccc2c1,-15.9%
17,CC(=O)Oc1ccc(Oc2ccc(-c3noc(C)n3)cc2)cc1,-9.53%
18,CSc1nnc(NC(=O)c2ccc(S(=O)(=O)N(C)C)cc2)s1,-1.21%
19,CN(C)c1ccc(-c2nnc(-c3cccs3)o2)cc1,-9.57%
20,CCN(CC)C(=O)C1CCN(Cc2cn(C)nc2-c2ccc(Oc3ccccc3)cc2)CC1,4.7%
21,COc1ccc(-c2[nH]ncc2CNC(C)c2ccccc2Cl)cc1F (configuration not stated),-10.5%

row,SMILES,"activity change, negative = cytotoxicity"
1,O=C(O)c1ccccc1-c1ccccc1C(=O)NNc1ccccc1,-11.9%
2,O=C(N/N=C/c1ccc(N2CCOCC2)cc1)c1ccccn1,-21.9%
3,O=C(COC(=O)c1ccc(F)c(S(=O)(=O)N2CCCCC2)c1)NCc1ccc(F)cc1,13.5%
4,Oc1ccc(-c2csc(Nc3ccc4c(c3)OCO4)n2)c(O)c1,-4.71%
5,Oc1ccc(-c2csc(Nc3ncccn3)n2)c(O)c1,0.686%
6,O=C(/C=C\Nc1ccc2c(c1)OCO2)c1ccc2c(c1)OCO2,-15.2%
7,Fc1ccccc1-c1nc(-c2ccncc2)no1,-9.69%
8,Fc1ccccc1-c1nc(-c2ccccc2)no1,-10.7%
9,S=C(c1ccc(-c2cccc(Cl)c2)o1)N1CCCCC1,-11.6%
10,COc1ccc(/C=C/C(=O)c2ccc[nH]2)cc1OC,-6.18%
11,Cc1ccc(Cc2c(-c3cccc(Cl)c3)nc3ccc(Br)cn23)cc1,2.45%
12,CC(=O)N1N=C(c2ccccc2)CC1c1cn(C)c2ccccc12 (configuration not stated),38.2%
13,COc1ccc(C2=NN(C(=O)c3ccccc3C(=O)O)C(c3ccccc3O)C2)cc1 (configuration not stated),3.34%
14,O=c1oc2ccccc2cc1-c1nnc(NCc2ccco2)s1,-16.9%
15,Cc1cc(OCc2cc(C(=O)N(C)C3CCOC3)no2)cc(C)c1Cl (configuration not stated),-9.61%
16,Nc1c(C(=O)Nc2ccc3c(c2)OCCO3)nnn1Cc1cccc(Cl)c1,-26.3%
17,C(/CCc1ccccc1)=N\Nc1nc2ccccc2[nH]1,0.412%
18,Oc1ccc(Br)cc1-c1cc(-c2ccccc2F)[nH]n1,-27.4%
19,Oc1ccccc1-c1cc(-c2ccc(F)cc2)n[nH]1,-34.5%
20,Cc1ccccc1-c1cc(-c2ccccc2O)n[nH]1,3.4% [at 12 µM]
